test system: LXRb:RXRa (NR concentration 270 nM, RXRa partner concentration 90 nM); assay: PBM binding z-score (relative to random genomic background probes); higher = stronger binding; sequences stand for … in GC…GCGATTGACAGCGTAGAATGAAGG
Outline: (§1)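 Binding z-scores were set against random background probes. The data came from custom Agilent 4×180K protein-binding microarrays carrying double-stranded probes with 34-nt variable regions, incubated 1 h with ligand-free nuclear receptor dimers. Partner-specific antibodies detected binding, and scanned fluorescence was regression-normalized.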

How did the PBM binding z-score turn out when TCATATAGGTAAATGCTAGGGGAAAGTCCGATCT was run?
Its PBM binding z-score is 0.865.

With CCTTACGGTTCACTCCAGGTTATAGCATCGGAGT as the sequence, how does the PBM binding z-score read?
Its PBM binding z-score is 3.58.

For ACTAGCAGGCCAAGTTTGGGTCTCTCAAACAAAG, which PBM binding z-score is on record?
The PBM binding z-score was -0.616.

TCGACTAGGTTAGTCGGGGCATTCAGCCAACATA was tested. Which PBM binding z-score did it give?
Its PBM binding z-score is -0.0911.

For ATCTCTAGGTAACGAAGTTCAGTGAATGCCGAAC, which PBM binding z-score is on record?
Its PBM binding z-score is 0.411.

CATACAGGGTCAGCCAGGCCAGAGTAGGGACGGC was tested. Which PBM binding z-score did it give?
Its PBM binding z-score is 2.24.

How did the PBM binding z-score turn out when ATATGAAGGTTAGCTGGGGTCATTCAGACTAGGC was run?
The PBM binding z-score was 5.36.

For ATCTCTAGGTAAAGATAGTTCAGCGAATGCAAAT, which PBM binding z-score is on record?
The PBM binding z-score was 0.836.

How did the PBM binding z-score turn out when TATACAGGGTCAAAGCCCAGAGTACGAATGTCGA was run?
The PBM binding z-score was 4.7.

For TCTGCTAAGTCAACGATGGTCAGCTAATCTGCTA, which PBM binding z-score is on record?
Its PBM binding z-score is -0.553.

Which PBM binding z-score does the source give for ATATGTAGGTTACATCCGGGTTATTCAGGCTATG here?
The PBM binding z-score was 1.71.

CCTATTACTTGACCATAAGGGCAACCGAAGCTCG was tested. Which PBM binding z-score did it give?
The PBM binding z-score was 1.06.

For CCTATTAGTTGACCATAAGGGCGACCGAAGCTCG, which PBM binding z-score is on record?
Its PBM binding z-score is 0.554.

TCTAGTTGGTCACTGAGGTCACACACGACGGGTA was tested. Which PBM binding z-score did it give?
Its PBM binding z-score is 3.59.

How did the PBM binding z-score turn out when TCTGCTAGGTCAACGATGGTCAGCTCATCTGCTA was run?
Its PBM binding z-score is 1.81.

Which PBM binding z-score does the source give for AGAATGAGGTTATACGCAGATCAGGGAAGAAAGT here?
Its PBM binding z-score is 1.68.

Which PBM binding z-score does the source give for TCTATTAGTTGTTTAGGGCAACCGAAACAGCGGA here?
The PBM binding z-score was 0.727.

With CCCGACAGGTGAAAGGTAACTCAGTCTGGTACGC as the sequence, how does the PBM binding z-score read?
The PBM binding z-score was 0.876.

test system: LXRb homodimer (NR concentration 270 nM); assay: as above
Outline: as §1

With TCTCGGAGGACACGAAGGTCAGAGCCTTCCAGAG as the sequence, how does the PBM binding z-score read?
The PBM binding z-score was -0.905.

How did the PBM binding z-score turn out when ACAGACAGGTGAGTGAAGGTAACGCAGCTGGACG was run?
The PBM binding z-score was -0.518.

For AGTCAAAGTTCAGGACGAGGTATCGTAAAGCACG, which PBM binding z-score is on record?
The PBM binding z-score was -0.0231.

Which PBM binding z-score does the source give for TCTAGTTGGTCACGGCGGTCACACACGACGGGTA here?
The PBM binding z-score was 0.516.

ACTGACGGGTCAACGAGGTTATAGCACGCGTATA was tested. Which PBM binding z-score did it give?
Its PBM binding z-score is 0.166.

TCGAGTAGGTTAGGGGCAATCAGAATGGCGTCGA was tested. Which PBM binding z-score did it give?
Its PBM binding z-score is -0.231.

How did the PBM binding z-score turn out when AGAATGAGGTTAAGATCAGCGAAACAGAATACAT was run?
The PBM binding z-score was -0.0572.

How did the PBM binding z-score turn out when TCAGACAAGTGAAGGTAACTCAGGTACGCAGTCG was run?
Its PBM binding z-score is -0.499.

Which PBM binding z-score does the source give for ACTATTAGTTGACTTAGGGCAACCGCTACGACGC here?
The PBM binding z-score was 0.492.

With ATGTGTAGGTTAAGGGTCATTCAGGTTGGTTCGC as the sequence, how does the PBM binding z-score read?
Its PBM binding z-score is 2.56.

Which PBM binding z-score does the source give for CAAACTCGGTCACGAAAGGTCAAAGTCGAATGAC here?
The PBM binding z-score was 2.6.

With ATATATAGGTTACATCCGGGTCATTCAGGCTATG as the sequence, how does the PBM binding z-score read?
The PBM binding z-score was 1.23.

For AGAATGAGGTTACCAAAGATCATGGAAACGCTTG, which PBM binding z-score is on record?
Its PBM binding z-score is -0.29.

How did the PBM binding z-score turn out when TTACCAAGCTGAAAGGTCGTTGATGCACGCCTTG was run?
Its PBM binding z-score is -1.11.

Which PBM binding z-score does the source give for CTCGAAAGGTCGTGCTCAGCTGAGTATACCAAAC here?
The PBM binding z-score was 0.329.

Which PBM binding z-score does the source give for ACCGAAAGGTCGACGAGGTGAGTATACACCGTTT here?
Its PBM binding z-score is -0.0188.

With AGCATGAGGTTATTAAGATCAGGGAATTGCGGTC as the sequence, how does the PBM binding z-score read?
Its PBM binding z-score is -0.175.

Which PBM binding z-score does the source give for AGAACGAGGGCAATGATTTGATAGCACGGGTGGC here?
Its PBM binding z-score is -0.65.

How did the PBM binding z-score turn out when TCATATAGGTAATACAGGTGACAGTCGGCATCTA was run?
The PBM binding z-score was 0.0585.

How did the PBM binding z-score turn out when CCTAGCAGGCCAATCTGGGCCACTCAAGGCTTGA was run?
Its PBM binding z-score is -1.02.

Which PBM binding z-score does the source give for CCAAACAGGTGAGAAGGTAACTCAGCCTCGATTA here?
Its PBM binding z-score is -0.392.

With GTTAGTTGGTCAGTAAAAGGTCACACACCGGTCG as the sequence, how does the PBM binding z-score read?
Its PBM binding z-score is 1.41.

How did the PBM binding z-score turn out when TCATATAGGTAAATGCTAGGGGAAAGTCCGATCT was run?
Its PBM binding z-score is 0.134.

CCTTACGGTTCACTCCAGGTTATAGCATCGGAGT was tested. Which PBM binding z-score did it give?
The PBM binding z-score was 0.998.

ACTAGCAGGCCAAGTTTGGGTCTCTCAAACAAAG was tested. Which PBM binding z-score did it give?
The PBM binding z-score was -0.908.

For TCGACTAGGTTAGTCGGGGCATTCAGCCAACATA, which PBM binding z-score is on record?
The PBM binding z-score was -0.943.

For ATCTCTAGGTAACGAAGTTCAGTGAATGCCGAAC, which PBM binding z-score is on record?
The PBM binding z-score was 0.414.

How did the PBM binding z-score turn out when CATACAGGGTCAGCCAGGCCAGAGTAGGGACGGC was run?
Its PBM binding z-score is 0.282.

ATATGAAGGTTAGCTGGGGTCATTCAGACTAGGC was tested. Which PBM binding z-score did it give?
Its PBM binding z-score is 1.06.

With ATCTCTAGGTAAAGATAGTTCAGCGAATGCAAAT as the sequence, how does the PBM binding z-score read?
Its PBM binding z-score is 0.431.

For TATACAGGGTCAAAGCCCAGAGTACGAATGTCGA, which PBM binding z-score is on record?
The PBM binding z-score was 2.15.

With TCTGCTAAGTCAACGATGGTCAGCTAATCTGCTA as the sequence, how does the PBM binding z-score read?
Its PBM binding z-score is -0.721.

Which PBM binding z-score does the source give for ATATGTAGGTTACATCCGGGTTATTCAGGCTATG here?
Its PBM binding z-score is 0.53.

CCTATTACTTGACCATAAGGGCAACCGAAGCTCG was tested. Which PBM binding z-score did it give?
The PBM binding z-score was 1.31.

For CCTATTAGTTGACCATAAGGGCGACCGAAGCTCG, which PBM binding z-score is on record?
Its PBM binding z-score is 0.545.

For TCTAGTTGGTCACTGAGGTCACACACGACGGGTA, which PBM binding z-score is on record?
Its PBM binding z-score is 0.98.

For TCTGCTAGGTCAACGATGGTCAGCTCATCTGCTA, which PBM binding z-score is on record?
The PBM binding z-score was 0.088.

For AGAATGAGGTTATACGCAGATCAGGGAAGAAAGT, which PBM binding z-score is on record?
Its PBM binding z-score is -0.102.

For TCTATTAGTTGTTTAGGGCAACCGAAACAGCGGA, which PBM binding z-score is on record?
The PBM binding z-score was 1.15.

With CCCGACAGGTGAAAGGTAACTCAGTCTGGTACGC as the sequence, how does the PBM binding z-score read?
The PBM binding z-score was -0.143.

From the supplement of paper PMC6555819
